What is called AC50 is the concentration at which the activity in the assay is half-maximal.

Records with an inconclusive call do not appear. Activity calls are given as the source filed them. The calls were made as follows: active = hit-call score of the fitted dose curve at least 0.9, where 1 is the maximum; inconclusive = response in the unintended direction; inactive = score below 0.9.

The nature of the assay: ACEA_ER_AUC_viability: ACEA Biosciences xCELLigence Real-Time Cell Analysis on Estrogen Receptor Agonism for Viability (AID 2283782).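 Also: continuous compound exposure with impedance area under curve over 80 h; hit means loss of impedance signal meaning reduced cell growth or viability.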 Summed up:
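T-47D; phenol red-free RPMI1640 + 10% CS-FBS; 8 conc., 1:4 serial, max 100 uM final, ≤0.5% DMSO; n = 2; continuous exposure; impedance monitored to 80 h post-dose; AUC vs DMSO.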
Consider `Cn1c(=O)[nH]c2ncn(C)c2c1=O`, for which the call was inactive.

Consider `C=CC(=O)NC(C)(C)CS(=O)(=O)O`, for which the AC50 is 11.2 µM (active).

With `CC(C)c1ccc(C=O)cc1`, the compound was classed as inactive.

Consider `CCCCCCCCCCCCCCCC(=O)OCC`, for which the compound was classed as inactive.

Take `Cc1cc(C)c(C)cc1C`: the compound was called inactive.

Turning to `Cc1c(C)c([N+](=O)[O-])c(C(C)(C)C)c([N+](=O)[O-])c1C`, the result was inactive.

As for `Cc1cc(C)c(C)c(O)c1`, the call was inactive.

In the case of `C=CCOCC(O)CCl` (stereo not given), the call was inactive.

For `CCCOC(=O)CCCCC(=O)OCCC`, the AC50 was 50 µM (active).

Turning to `CCCCCCCCCCC=CC#N`, the concentration at half-maximal activity (AC50) was 50 µM (active).

Source of the values: PubChem BioAssay (EPA / NIEHS).
